# Reference: ChEMBL document CHEMBL3988442, “University of Dundee, Small-Polar-MMV Screening Library” (2021)
# For some assays here: Results with a measured potency or affinity are listed apart.
# Assays:
# [1] = target: Protein translocase subunit SecA (Escherichia coli (strain K12)) (UniProt P10408); experiment: Assay to Identify E. coli SecA ATPase Inhibitors; assay type: functional; set-up: scale not given: direction of the effect not stated beside the values; conditions: 30 µM
# [2] = target: T1, Ubiquitin-activating enzyme e1, putative (Leishmania donovani (strain BPK282A1)) (UniProt E9BSI1); experiment: Leishmania donovani Ubiquitin Activating Enzyme (LdE1); assay type: functional; set-up: scale not given: direction of the effect not stated beside the values; conditions: 30 µM
# T1 sequence (whole entry): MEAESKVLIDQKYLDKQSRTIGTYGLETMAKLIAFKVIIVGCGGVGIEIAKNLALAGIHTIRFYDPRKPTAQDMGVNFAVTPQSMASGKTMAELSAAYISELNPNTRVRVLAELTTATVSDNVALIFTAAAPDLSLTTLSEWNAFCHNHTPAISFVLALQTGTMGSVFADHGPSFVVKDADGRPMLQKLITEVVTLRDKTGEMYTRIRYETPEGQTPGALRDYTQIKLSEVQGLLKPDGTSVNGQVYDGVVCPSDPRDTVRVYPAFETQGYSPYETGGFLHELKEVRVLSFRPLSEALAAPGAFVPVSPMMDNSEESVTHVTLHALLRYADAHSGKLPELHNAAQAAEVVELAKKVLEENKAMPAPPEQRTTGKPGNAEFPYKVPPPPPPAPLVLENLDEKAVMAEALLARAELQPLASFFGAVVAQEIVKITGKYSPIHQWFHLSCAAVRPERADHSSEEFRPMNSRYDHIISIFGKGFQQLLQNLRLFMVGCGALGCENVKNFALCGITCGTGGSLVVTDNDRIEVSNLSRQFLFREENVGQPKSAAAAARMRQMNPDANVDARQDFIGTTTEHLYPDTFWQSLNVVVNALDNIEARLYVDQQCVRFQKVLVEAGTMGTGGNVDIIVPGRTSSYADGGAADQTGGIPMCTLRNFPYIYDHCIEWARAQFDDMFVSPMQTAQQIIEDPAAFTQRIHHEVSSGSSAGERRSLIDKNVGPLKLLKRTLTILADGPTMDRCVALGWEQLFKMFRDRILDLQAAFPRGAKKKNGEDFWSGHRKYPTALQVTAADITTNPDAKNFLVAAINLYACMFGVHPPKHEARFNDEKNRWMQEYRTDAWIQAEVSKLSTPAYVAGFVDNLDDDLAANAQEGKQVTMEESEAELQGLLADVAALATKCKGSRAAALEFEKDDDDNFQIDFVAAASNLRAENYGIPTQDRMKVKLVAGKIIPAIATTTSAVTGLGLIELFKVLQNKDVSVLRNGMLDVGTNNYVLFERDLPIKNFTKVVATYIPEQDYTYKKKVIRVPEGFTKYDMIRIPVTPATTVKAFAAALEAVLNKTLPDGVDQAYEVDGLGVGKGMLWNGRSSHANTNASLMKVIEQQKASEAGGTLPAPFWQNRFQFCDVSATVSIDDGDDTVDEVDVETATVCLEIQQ
# [3] = target: T2, Aspartate--tRNA(Asp/Asn) ligase (Mycobacterium tuberculosis (strain ATCC 25618 / H37Rv)) (UniProt P9WFW3); experiment: Assay for Asp RNA synthetase-1 from Mycobacterium tuberculosis; assay type: functional; set-up: scale not given: direction of the effect not stated beside the values; conditions: 30 µM; further: in the data most compounds retested in dose-response had high values
# T2 sequence (whole entry): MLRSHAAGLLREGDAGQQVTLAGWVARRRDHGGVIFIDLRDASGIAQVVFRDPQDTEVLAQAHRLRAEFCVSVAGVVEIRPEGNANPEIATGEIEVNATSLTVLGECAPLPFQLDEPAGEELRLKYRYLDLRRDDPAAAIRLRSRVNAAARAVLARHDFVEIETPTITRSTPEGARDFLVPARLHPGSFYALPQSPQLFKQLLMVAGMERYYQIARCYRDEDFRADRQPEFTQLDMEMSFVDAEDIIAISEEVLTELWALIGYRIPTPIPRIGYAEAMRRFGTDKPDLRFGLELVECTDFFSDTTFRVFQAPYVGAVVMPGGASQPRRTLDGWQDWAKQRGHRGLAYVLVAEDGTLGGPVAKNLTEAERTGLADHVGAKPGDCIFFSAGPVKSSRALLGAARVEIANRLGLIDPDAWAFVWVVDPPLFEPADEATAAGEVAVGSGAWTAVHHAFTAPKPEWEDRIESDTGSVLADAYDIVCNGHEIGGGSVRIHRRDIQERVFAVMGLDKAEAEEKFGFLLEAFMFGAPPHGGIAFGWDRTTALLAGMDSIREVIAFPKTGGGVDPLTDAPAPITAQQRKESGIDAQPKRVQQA
# [4] = target: AMP-activated protein kinase, AMPK (Homo sapiens) (UniProt P54646+O43741+P54619+Q9UGJ0+Q9Y478+Q13131+Q9UGI9); experiment: AMP-dependent Kinase enzyme assay. An in vitro enzyme assay that detects ADP turnover that is directly proportional to AMPK activity. This uses naive AMPK that is activated during the assay with MK-8722; assay type: functional; set-up: scale not given: direction of the effect not stated beside the values; conditions: 30 µM
# [5] = target: Sialic acid-binding Ig-like lectin 9 (Homo sapiens) (UniProt Q9Y336); experiment: Hs-Siglec9 ALPHAscreen SOP 20170721; set-up: scale not given: direction of the effect not stated beside the values; conditions: 10 µM
# Trypanosoma cruzi = experiment: Trypanosoma cruzi phosphomannomutase and mannose-1-phosphate guanylyltransferase assay; assay type: functional; set-up: scale not given: direction of the effect not stated beside the values; conditions: 10 µM
# [6] = target: T3, Arginase-2, mitochondrial (Homo sapiens) (UniProt P78540); experiment: in vitro enzyme assay to detect the production of urea directly proportional to the activity of Arginase II; assay type: functional; set-up: scale not given: in the data most compounds retested in dose-response had high values; conditions: 33.3 µM
# T3 sequence (whole entry): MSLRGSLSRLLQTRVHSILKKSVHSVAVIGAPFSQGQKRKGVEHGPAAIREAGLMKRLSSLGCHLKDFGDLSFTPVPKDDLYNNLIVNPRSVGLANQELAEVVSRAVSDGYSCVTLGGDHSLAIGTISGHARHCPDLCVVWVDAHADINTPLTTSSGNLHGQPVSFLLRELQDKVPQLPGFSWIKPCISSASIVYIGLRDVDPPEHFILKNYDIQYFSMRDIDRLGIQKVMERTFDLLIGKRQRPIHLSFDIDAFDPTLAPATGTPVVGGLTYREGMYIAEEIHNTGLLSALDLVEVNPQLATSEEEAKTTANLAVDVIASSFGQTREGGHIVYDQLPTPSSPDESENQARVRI
# [7] = target: T4, Proteasome subunit beta (Trypanosoma cruzi) (UniProt O96673); experiment: Trypanosoma cruzi proteasome chymotrypsin-like activity (TcProtChymo) assay.; assay type: functional; set-up: scale not given: in the data most compounds retested in dose-response had high values; conditions: 9.37 µM
# T4 sequence (whole entry): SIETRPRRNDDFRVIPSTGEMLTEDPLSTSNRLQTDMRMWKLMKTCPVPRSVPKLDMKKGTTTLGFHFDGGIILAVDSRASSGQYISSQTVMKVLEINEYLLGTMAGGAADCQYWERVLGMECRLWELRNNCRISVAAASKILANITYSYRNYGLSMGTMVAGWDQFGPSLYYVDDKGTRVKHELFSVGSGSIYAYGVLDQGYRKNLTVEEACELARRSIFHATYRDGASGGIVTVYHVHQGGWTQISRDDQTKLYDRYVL
# Homo sapiens = organism: Homo sapiens; experiment: To identify inhibition of the IFN signalling (Jak-Stat) pathway via expression of an eGFP reporter gene under the control of an IFN-stimulated response element (ISRE) containing MxA promoter.; assay type: functional; set-up: scale not given: direction of the effect not stated beside the values; conditions: 30 µM
# [8] = target: Shiga toxin 2 (Escherichia coli O157:H7) (UniProt P09385+P09386); experiment: E. coli 0.157:H7 Shiga Toxin SOP - stx2 screening assay; assay type: functional; set-up: scale not given: direction of the effect not stated beside the values; conditions: 30 µM
# [9] = target: T5, Tyrosyl-tRNA synthetase, putative (Trypanosoma cruzi (strain CL Brener)) (UniProt Q4DSP6); experiment: Trypanosoma cruzi tyrosyl tRNA synthetase (TcYRS) _High Tyrosine SOP; assay type: functional; set-up: scale not given: in the data most compounds retested in dose-response had high values; conditions: 30 µM
# T5 sequence (whole entry): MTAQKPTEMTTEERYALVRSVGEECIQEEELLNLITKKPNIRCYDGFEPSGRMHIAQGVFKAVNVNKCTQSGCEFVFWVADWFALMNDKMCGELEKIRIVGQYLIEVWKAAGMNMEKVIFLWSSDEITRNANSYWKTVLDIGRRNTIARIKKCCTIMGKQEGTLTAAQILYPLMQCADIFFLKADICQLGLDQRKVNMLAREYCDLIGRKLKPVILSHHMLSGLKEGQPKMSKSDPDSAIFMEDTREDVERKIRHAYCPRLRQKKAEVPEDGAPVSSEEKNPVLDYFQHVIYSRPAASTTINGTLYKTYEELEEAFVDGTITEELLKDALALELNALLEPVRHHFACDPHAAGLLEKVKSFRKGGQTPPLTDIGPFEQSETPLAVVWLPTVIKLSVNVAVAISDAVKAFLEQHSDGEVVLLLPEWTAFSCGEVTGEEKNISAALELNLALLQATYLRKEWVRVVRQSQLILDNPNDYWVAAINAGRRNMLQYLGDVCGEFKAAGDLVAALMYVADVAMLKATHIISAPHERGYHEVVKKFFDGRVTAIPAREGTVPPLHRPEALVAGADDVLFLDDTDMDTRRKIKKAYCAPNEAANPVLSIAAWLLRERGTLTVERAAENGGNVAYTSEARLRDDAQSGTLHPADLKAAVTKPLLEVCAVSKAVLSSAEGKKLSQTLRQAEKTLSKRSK
# [10] = target: T5, Tyrosyl-tRNA synthetase, putative (Trypanosoma cruzi (strain CL Brener)); experiment: Trypanosoma cruzi tyrosyl tRNA synthetase (TcYRS) SOP; assay type: functional; set-up: scale not given: direction of the effect not stated beside the values; conditions: 30 µM
# [11] = target: Chromo domain-containing protein 1 (Saccharomyces cerevisiae (strain ATCC 204508 / S288c) (Baker's yeast)) (UniProt P32657); experiment: ScCHD-1 Enzyme Inhibition Assay; assay type: functional; set-up: scale not given: in the data most compounds retested in dose-response had high values; conditions: 30 µM
# [12] = target: T6, Methionyl-tRNA synthetase, putative (Leishmania donovani (strain BPK282A1)) (UniProt E9BF75); experiment: Leishmania donovani Methionine tRNA synthetase (LdMetRS):v7. Dose response assay; assay type: functional; set-up: conc 80 nM, time 150 minutes
# T6 sequence (whole entry): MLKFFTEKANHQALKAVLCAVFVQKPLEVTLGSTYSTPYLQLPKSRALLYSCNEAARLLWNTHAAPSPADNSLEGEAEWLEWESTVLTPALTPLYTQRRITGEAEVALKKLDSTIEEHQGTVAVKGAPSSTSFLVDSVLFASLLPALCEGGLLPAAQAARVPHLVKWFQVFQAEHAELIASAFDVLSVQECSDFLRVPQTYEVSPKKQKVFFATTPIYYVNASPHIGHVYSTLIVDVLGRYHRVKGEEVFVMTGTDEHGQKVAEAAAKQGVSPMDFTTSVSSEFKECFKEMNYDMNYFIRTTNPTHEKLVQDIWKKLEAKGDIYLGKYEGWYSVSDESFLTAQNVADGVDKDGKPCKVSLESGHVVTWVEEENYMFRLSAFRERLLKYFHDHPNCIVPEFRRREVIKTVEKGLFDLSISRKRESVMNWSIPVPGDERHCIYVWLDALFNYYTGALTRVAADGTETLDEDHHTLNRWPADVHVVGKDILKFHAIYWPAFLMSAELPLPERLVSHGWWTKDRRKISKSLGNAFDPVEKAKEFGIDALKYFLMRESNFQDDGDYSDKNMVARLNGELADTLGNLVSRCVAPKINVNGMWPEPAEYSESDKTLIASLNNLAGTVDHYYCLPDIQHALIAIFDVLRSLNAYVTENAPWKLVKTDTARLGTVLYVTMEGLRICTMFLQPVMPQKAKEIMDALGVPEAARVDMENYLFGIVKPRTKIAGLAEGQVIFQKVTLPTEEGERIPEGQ
# Sequence of Protein translocase subunit SecA (Escherichia coli (strain K12)) (P10408 whole entry): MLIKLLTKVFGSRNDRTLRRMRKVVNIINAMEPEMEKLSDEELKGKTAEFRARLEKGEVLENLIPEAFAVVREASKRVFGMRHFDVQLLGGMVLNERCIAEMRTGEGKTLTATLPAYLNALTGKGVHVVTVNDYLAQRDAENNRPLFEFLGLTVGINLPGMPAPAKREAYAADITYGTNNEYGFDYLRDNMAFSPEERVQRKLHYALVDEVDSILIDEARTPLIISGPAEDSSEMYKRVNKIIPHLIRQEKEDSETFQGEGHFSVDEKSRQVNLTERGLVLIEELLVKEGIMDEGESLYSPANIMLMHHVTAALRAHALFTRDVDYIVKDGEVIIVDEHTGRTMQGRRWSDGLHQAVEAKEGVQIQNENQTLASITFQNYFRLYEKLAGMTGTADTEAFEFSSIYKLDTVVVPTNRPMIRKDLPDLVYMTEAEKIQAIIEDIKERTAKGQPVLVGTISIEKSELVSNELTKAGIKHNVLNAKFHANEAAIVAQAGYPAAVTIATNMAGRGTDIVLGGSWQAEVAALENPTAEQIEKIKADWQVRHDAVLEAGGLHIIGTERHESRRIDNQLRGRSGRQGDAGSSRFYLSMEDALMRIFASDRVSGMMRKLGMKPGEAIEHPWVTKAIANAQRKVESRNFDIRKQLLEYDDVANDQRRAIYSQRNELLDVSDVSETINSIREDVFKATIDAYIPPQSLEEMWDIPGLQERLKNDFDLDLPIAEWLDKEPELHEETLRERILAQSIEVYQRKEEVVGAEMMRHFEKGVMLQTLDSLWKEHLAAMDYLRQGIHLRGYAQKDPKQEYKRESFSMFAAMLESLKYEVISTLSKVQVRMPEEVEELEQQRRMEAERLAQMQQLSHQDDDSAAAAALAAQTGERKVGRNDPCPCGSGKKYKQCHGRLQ
# Sequence of Sialic acid-binding Ig-like lectin 9 (Homo sapiens) (Q9Y336 whole entry): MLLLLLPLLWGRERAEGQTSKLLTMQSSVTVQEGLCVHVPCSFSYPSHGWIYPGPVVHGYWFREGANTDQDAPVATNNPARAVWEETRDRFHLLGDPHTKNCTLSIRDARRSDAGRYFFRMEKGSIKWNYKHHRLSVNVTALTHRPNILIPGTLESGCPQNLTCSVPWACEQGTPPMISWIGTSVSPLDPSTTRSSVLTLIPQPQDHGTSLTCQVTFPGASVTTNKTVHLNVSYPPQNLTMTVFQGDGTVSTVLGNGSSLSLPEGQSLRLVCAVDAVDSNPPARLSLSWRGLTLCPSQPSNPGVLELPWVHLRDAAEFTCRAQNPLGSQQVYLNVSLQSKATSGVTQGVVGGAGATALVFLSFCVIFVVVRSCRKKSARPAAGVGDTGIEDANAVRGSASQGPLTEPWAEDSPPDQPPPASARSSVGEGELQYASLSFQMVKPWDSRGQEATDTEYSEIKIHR
# Sequence of Chromo domain-containing protein 1 (Saccharomyces cerevisiae (strain ATCC 204508 / S288c) (Baker's yeast)) (P32657 whole entry, the tested form may be a part): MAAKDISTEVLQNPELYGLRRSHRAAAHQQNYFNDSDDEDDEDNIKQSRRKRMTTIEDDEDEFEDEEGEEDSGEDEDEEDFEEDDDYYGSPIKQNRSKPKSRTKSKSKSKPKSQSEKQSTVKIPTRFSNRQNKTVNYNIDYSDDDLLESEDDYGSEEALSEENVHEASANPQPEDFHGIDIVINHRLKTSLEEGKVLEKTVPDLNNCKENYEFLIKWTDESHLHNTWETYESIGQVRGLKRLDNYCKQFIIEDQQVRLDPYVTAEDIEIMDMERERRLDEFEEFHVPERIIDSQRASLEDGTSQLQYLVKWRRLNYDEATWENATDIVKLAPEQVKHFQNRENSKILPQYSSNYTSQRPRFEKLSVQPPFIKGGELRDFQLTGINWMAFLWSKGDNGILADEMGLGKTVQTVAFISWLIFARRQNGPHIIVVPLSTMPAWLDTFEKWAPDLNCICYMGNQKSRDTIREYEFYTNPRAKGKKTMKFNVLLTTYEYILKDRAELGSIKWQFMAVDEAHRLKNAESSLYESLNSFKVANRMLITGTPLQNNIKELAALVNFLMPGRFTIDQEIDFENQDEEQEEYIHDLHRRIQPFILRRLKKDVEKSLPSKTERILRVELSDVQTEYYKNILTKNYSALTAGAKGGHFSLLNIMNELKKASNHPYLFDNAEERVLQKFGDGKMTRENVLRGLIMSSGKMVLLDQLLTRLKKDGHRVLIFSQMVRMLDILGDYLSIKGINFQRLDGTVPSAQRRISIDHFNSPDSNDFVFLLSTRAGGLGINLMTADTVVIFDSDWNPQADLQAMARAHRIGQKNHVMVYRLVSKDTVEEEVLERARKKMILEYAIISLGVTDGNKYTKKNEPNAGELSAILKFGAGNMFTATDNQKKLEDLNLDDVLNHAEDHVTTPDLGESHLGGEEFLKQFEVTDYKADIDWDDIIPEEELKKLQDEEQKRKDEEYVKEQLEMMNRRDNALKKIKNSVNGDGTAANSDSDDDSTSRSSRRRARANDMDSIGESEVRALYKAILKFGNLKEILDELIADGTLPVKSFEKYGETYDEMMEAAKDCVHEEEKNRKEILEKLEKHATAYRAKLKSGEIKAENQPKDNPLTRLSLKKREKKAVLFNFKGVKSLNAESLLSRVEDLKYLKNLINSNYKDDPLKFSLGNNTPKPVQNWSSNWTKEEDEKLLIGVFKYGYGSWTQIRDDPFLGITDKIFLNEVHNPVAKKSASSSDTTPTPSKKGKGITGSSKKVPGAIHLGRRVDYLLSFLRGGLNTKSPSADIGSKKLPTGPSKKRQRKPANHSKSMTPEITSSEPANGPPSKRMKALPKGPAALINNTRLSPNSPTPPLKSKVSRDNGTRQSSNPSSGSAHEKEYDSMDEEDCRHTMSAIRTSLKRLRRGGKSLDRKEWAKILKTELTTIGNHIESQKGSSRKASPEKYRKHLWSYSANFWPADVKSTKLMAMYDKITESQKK
smiles,measurement,setting,value
CC(C)N1CCC2(CCN(C(=O)c3cccnc3)CC2)C1,Percent Effect,[1],1.13%
same,Percent Effect,[2],10.8%
same,Percent Effect,[3],1.7%
same,Percent Effect,[4],4.26%
same,Percent Effect,[5],-12.5%
same,Percent Effect,Trypanosoma cruzi,-9.68%
same,Percent Effect,[6],8.6%
same,Percent Effect,[7],20.9%
same,Percent Effect,Homo sapiens,-1.74%
same,Percent Effect,[8],-5.59%
same,Percent Effect,[9],-24.9%
same,Percent Effect,[10],10.3%
same,Percent Effect,[11],-2.2%
Cc1cc(N2CCN3CCCCC3C2)n2nc(C)c(C)c2n1 (stereo not given),Percent Effect,[1],-1.84%
same,Percent Effect,[2],6.94%
same,Percent Effect,[3],-12.4%
same,Percent Effect,[4],-4.39%
same,Percent Effect,[5],-5.54%
same,Percent Effect,Trypanosoma cruzi,-2.43%
same,Percent Effect,[6],-0.442%
same,Percent Effect,[7],14.7%
same,Percent Effect,Homo sapiens,-15.5%
same,Percent Effect,[8],4.77%
same,Percent Effect,[9],4.21%
same,Percent Effect,[10],10.3%
same,Percent Effect,[11],-3.52%
Cn1cc(C(=O)Nc2ccccc2)c2ccccc21,PXC50,[12]; MAX_EFFECT 6.666666667,< 4
Cc1cc(Cl)cc(Cl)c1O,PXC50,[12]; MAX_EFFECT 7.127429806,< 3
same,PXC50,[12]; MAX_EFFECT 14.63878327,< 3
Oc1ccc(Cl)cc1Cl,PXC50,[12]; MAX_EFFECT 9.315589354,< 3
same,PXC50,[12]; MAX_EFFECT 10.1511879,< 3
NCC(O)c1cc(Cl)cc(Cl)c1 (stereo not given),PXC50,[12]; MAX_EFFECT 9.287257019,< 3
same,PXC50,[12]; MAX_EFFECT 13.11787072,< 3
Cc1nc(N2CCN(C(=O)C(C)C)CC2)c2c3c(sc2n1)CC(C)CC3 (stereo not given),PXC50,[12]; MAX_EFFECT 28.46347607,< 4
same,PXC50,[12]; MAX_EFFECT 29.26208651,< 4
